Assay outcomes (PubChem)
Sampled rows, rich in hits. Any-hit rate of the full collection: about 2.1%.
D2 antagonist: D2 dopamine receptor (human) antagonism. HEK293 TREx D2 cells, calcium flux, dopamine EC80. inhibition, % at 10 µM. P14416. 2% of 340,000 active. AID 485344; in the data active means inhibition above about 30%; inactive means below that, where a call was filed
Target sequence (P14416 whole entry, looked up): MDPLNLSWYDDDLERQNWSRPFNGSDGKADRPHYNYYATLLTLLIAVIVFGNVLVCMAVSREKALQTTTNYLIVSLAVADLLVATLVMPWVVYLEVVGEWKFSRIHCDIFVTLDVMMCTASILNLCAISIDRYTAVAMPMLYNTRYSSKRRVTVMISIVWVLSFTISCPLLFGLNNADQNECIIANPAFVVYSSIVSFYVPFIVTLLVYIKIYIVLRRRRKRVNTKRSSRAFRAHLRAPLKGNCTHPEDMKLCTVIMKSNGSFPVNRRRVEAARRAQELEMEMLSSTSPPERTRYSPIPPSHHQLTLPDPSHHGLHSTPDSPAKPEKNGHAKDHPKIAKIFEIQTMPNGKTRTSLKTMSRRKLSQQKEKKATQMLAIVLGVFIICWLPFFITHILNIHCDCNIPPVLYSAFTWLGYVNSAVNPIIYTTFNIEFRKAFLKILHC
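Read-out: kinetic calcium fluorescence (1 cycle/s) in inducible HEK293 T-REx D2 cells after an EC80 dopamine addition that followed 180 s compound preincubation. Loss of the dopamine response indicates antagonism.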
D2 ag-1: D2 dopamine receptor (human) agonism. activation, % at 2 µM. HEK293 T-REx D2 cells, calcium flux agonist mode. 0.53% of 340,000 active. P14416;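 active means activation over 3 SD above normal in the single-dose calcium agonist read, cut at about 30% in these data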
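In this primary screen, compounds producing a positive calcium signal within 180 s of addition to tetracycline-induced, force-coupled HEK293 Trex D2 cells are flagged; cells are dye-loaded with a no-wash calcium kit beforehand.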
D2 PAM-1: positive allosteric modulators of human D2 dopamine receptor. P14416. DiscoveRx D2 beta-arrestin cells, luminescence, 90 min; 100% = 57 uM dopamine signal. potentiation, % (test concentration not listed). 0.23% of 360,000 active. AID 624464; in the data active means potentiation above about 50%; inconclusive means mostly about 30% to 49%
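PathHunter beta-arrestin assay in DiscoveRx D2 cells. Compounds were added with an EC20 of dopamine (50 nM final) for 90 min at 37 deg C. Luminescence was read 1 h after detection reagent, with 57 uM dopamine as the EC100 control.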
D2 PAM-2: positive allosteric modulators of human D2 dopamine receptor. HEK293 T-REx D2, calcium flux, EC20 dopamine potentiation. potentiation, % at 10 µM. 0.34% of 340,000 active. AID 485347;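 active means potentiation over 3 SD above the plate norm, cut at about 30% in these data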
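Potentiation of an EC20 dopamine calcium response measured kinetically over 180 s, after a preceding 180 s compound-only read flagging agonists. Cells: inducible Hek293 Trex D2 line, 4000/well, cultured overnight at 30 C before dye loading.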
D2 ag-2: agonists of human D2 dopamine receptor (beta-arrestin). P14416. DiscoveRx PathHunter D2 beta-arrestin, luminescence, 90 min; 100% = 57 uM dopamine signal. activation, % (test concentration not listed). 0.084% of 360,000 active; in the data active means activation above about 40%; inconclusive means between about 15% and that limit
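DiscoveRx PathHunter D2 beta-arrestin cells (2,100/well) attached overnight, then compound-stimulated 90 min at 37 C in HBSS/10 mM HEPES/0.1% Tween-20 buffer; beta-galactosidase complementation read by luminescence after 1 h at ambient temperature. Dopamine 57 uM final (EC100) as control.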
LDHA inh: blocks human lactate dehydrogenase A | purified LDHA, NADH/diaphorase-resazurin fluorescence; active compounds read low | activity change, % (values are at about 110 or 230 µM) | P00338 | AID 1347041 | 0.15% of 480,000 active; in the data active means activity change below about -30%; inconclusive means mostly about -25% to -30%
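Human LDH5 (2 nM) was incubated with 0.06 mM NADH and 0.2 mM pyruvate for 5 min at room temperature in Tris pH 7.4. Remaining NADH was coupled through diaphorase/resazurin, and resorufin fluorescence was read at 0 and 20 min.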
Numbers stand for hits; - = inactive; ? = inconclusive; . = no result given.

SMILES	D2 antagonist	D2 ag-1	D2 PAM-1	D2 PAM-2	D2 ag-2	LDHA inh
CCOC(=O)c1c(C)[nH]c(C)c1S(=O)(=O)NCC1CCN(Cc2cccc(Cl)c2)CC1	78	-	-	-	-	-
Cc1ccccc1NC(=O)c1ccccc1NC(=O)c1ccco1	-	-	-	-	-	-
CC(C)N1CCc2c(sc(N)c2C#N)C1	-	-	-	-	-	-
Cc1ccc(C)c(OCCCNC2CCCC2)c1C	-	-	-	-	-	-
COc1ccc2cc(C(=O)N3CCN(S(=O)(=O)c4ccc(C)cc4)CC3)c(C)nc2c1	.	.	.	.	.	-
Cc1cccc(OCCCN2CCCCCC2)c1	40.3	-	-	-	-	-
CS(=O)(=O)Nc1ccc2[nH]c(=O)[nH]c2c1	-	-	-	-	-	-
Cn1c(=O)c2c(nc(N3CCN(c4ccc([N+](=O)[O-])cc4)CC3)n2C)n(C)c1=O	34	-	-	-	-	-
O=C(NCCO)C1(c2ccc(Cl)cc2)CCCC1	32	-	-	-	-	-
CCOC(=O)CCCNC(=O)CCl	.	.	.	.	.	-
COC(=O)C1=C(C)NC(=O)NC1c1cccc(Oc2ccc(Cl)cc2)c1 (stereo not drawn)	.	.	.	.	.	-
O=C(COC(=O)c1ccc(Sc2ccccc2)c([N+](=O)[O-])c1)NC1CCS(=O)(=O)C1 (stereo not drawn)	32	-	-	-	-	-
CCOc1ccccc1OCCNC1CCCC1	62	-	-	-	-	-
Brc1cccc(OCCCNC2CCCC2)c1	58	-	-	-	-	-
O=C(CCC(=O)N1CCOc2ccc(Cl)cc21)NCCCN1CCN(Cc2ccccc2)CC1	40.7	-	-	-	-	-
OC(COc1ccc2c(c1)OCO2)CN1CCc2ccccc2C1 (stereo not drawn)	42	-	-	-	-	-
N/C(Cc1ccc(Cl)cc1Cl)=N\OC(=O)c1cccs1	-	-	119.3	-	-	-
COc1ccc(/C=C\c2nccc3c2[nH]c2ccccc23)cc1	.	.	.	.	.	-
Cc1ccc2c(c1)-c1[nH]c(=S)ncc1CS2	-	-	60	-	-	-
CC(C)CCN(C(=O)CN1c2ccccc2CC1C)c1c(N)n(Cc2ccccc2)c(=O)[nH]c1=O (stereo not drawn)	.	.	.	.	.	-
CC(OC(=O)C12CC3CC(CC(Cl)(C3)C1)C2)C(=O)c1c[nH]c2ccccc12 (stereo not drawn)	.	.	.	.	.	-
CN1CCc2c(c3ccccc3n2C)C1	61.4	-	-	-	-	-
N#C/C(=C\c1c[nH]c2ccccc12)C(=O)Nc1ccccc1O	.	.	.	.	.	-
C=CCN1C(=O)/C(=C/c2ccc(OC(C)=O)c(OCC)c2[N+](=O)[O-])SC1=S	30	-	-	-	-	-
c1ccc(CCn2cccc2)cc1	.	.	.	.	.	-
SMILES	D2 antagonist	D2 ag-1	D2 PAM-1	D2 PAM-2	D2 ag-2	LDHA inh
Cc1ccc(S(=O)(=O)N(C)Cc2ccccc2)cc1C(=O)N1CCCCC1	-	-	-	-	-	-
O=C(C(=O)N1CCN(C/C=C/c2ccccc2)CC1)c1ccccc1	.	.	.	.	.	-
COC(=O)C1=C(c2ccccc2)c2ccccc2S(=O)(=O)N1CC(=O)Nc1cc(Cl)ccc1C	.	.	.	.	.	-
Cc1cc(NC(=O)CSc2nnc(-c3ccc(Br)o3)n2Cc2ccccc2)no1	-	-	-	-	-	-
COc1ccc(-c2cc(C(=O)NC(C)c3ccccn3)c3ccccc3n2)cc1OC (stereo not drawn)	-	-	-	44	-	-
COc1ccc2cc(CN(CCc3ccccc3)Cc3nnnn3CC3CCCO3)c(=O)[nH]c2c1 (stereo not drawn)	-	-	-	-	-	-
Cc1ccccc1C(=O)N1CCC(C(=O)N(CC(C)C)c2c(N)n(CC(C)C)c(=O)[nH]c2=O)CC1	-	-	-	-	-	-
COc1ccc(NC(=O)c2ccc(C3Nc4ccccc4S(=O)(=O)N3)cc2)cc1OC (stereo not drawn)	.	.	.	.	.	-
CCCCc1ccc(NC(=S)NN2CCN(C)CC2)cc1	.	.	.	.	.	-
CSc1cccc(Nc2nc(N)c(C(=O)c3ccccc3Cl)s2)c1	.	.	.	.	.	-
Cc1ccc(C(=O)Nc2ccc3c(c2)OCO3)cc1NC(=O)c1ccco1	48	-	-	-	-	-
COc1cc(C)cc2oc(=O)c(CC(=O)O)c(C)c12	.	.	.	.	.	-
COc1ccccc1-n1c(SCC(=O)N2CCCCC2)nc2cccnc21	-	-	-	-	-	-
O=C(Nc1cccnc1)c1ccc2snnc2c1	35.4	-	-	-	-	-
Cc1cc(C)n(C(=O)CN2C(=O)c3ccccc3C2=O)n1	-	-	-	-	-	-
Cc1nn(Cc2ccccc2)c(C)c1NC(=O)Cn1nc([N+](=O)[O-])c(Cl)c1C	-	-	-	-	-	-
S=C(Nc1ccc2c(c1)OCO2)NC1CCN(Cc2ccccc2)CC1	59	-	-	-	-	-
CCCN(CCO)CCCc1ccccc1	-	-	-	-	-	-
COc1ccc(C(=O)O/N=C(\N)Cc2ccc([N+](=O)[O-])cc2)c(OC)c1	-	-	?	-	41.9	-
O=C1C(NS(=O)(=O)c2cccs2)=C(N2CCN(Cc3ccccc3)CC2)C(=O)c2ccccc21	39	-	-	-	-	-
Cc1nc(-c2ccccc2)sc1-c1n[nH]c(=S)n1C	-	-	-	41	-	-
S=C(NCCc1ccccc1)Nc1ccccc1N1CCOCC1	44.7	-	-	-	-	-
CCS(=O)(=O)Nc1ccc2[nH]c(=O)[nH]c2c1	33	-	-	-	-	-
CC1CCCCN1Cc1c(C#N)c2ccccc2n1C (stereo not drawn)	40.2	-	-	-	-	-
O=C(CN(c1ccccc1)S(=O)(=O)c1ccc(Cl)cc1)Nc1cccnc1	34	-	-	-	-	-
SMILES	D2 antagonist	D2 ag-1	D2 PAM-1	D2 PAM-2	D2 ag-2	LDHA inh
O=C1ON=C(c2ccc(Cl)c([N+](=O)[O-])c2)/C1=C/c1cccc([N+](=O)[O-])c1O	.	.	-	.	-	-31
COC(=O)C1CCN(C(=O)c2sc3nc(-c4ccc(F)cc4)cn3c2C)CC1	-	-	-	30.5	-	-
O=C(Nc1ccc(O)cc1)c1ccccc1OCc1ccccc1	-	-	-	-	-	-
COc1ccc(-c2ccnc3c2c(=O)[nH]c(=O)n3Cc2ccco2)cc1OC	.	.	.	.	.	-
Cn1c(-c2ccccc2)csc1=N	.	.	.	.	.	-49
COc1ccc(NC(=O)/C(=C\c2ccc(OS(=O)(=O)c3ccc(C)cc3)cc2)NC(=O)c2ccccc2)cc1	-	-	-	40	-	-
CCOC(=O)C1CCCN(C/C=C/c2ccccc2)C1 (stereo not drawn)	30	-	-	-	-	-
